PubChem BioAssay
Values without a mark were called inactive. How the calls were made is not given here.

What follows are compounds tested against Pantothenate synthetase (Mycobacterium tuberculosis (strain ATCC 25618 / H37Rv)) (UniProt P9WIL5) (assay: Coupled enzyme confirmation of inhibitors against recombinant Mtb PanC (AID 375;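 further: 0% = full reaction with vehicle and 100% = no enzyme background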)). Details: coupled enzyme assay; at 10 µM, hits give high values.
Chain of Pantothenate synthetase (Mycobacterium tuberculosis (strain ATCC 25618 / H37Rv)) (P9WIL5 whole entry, looked up): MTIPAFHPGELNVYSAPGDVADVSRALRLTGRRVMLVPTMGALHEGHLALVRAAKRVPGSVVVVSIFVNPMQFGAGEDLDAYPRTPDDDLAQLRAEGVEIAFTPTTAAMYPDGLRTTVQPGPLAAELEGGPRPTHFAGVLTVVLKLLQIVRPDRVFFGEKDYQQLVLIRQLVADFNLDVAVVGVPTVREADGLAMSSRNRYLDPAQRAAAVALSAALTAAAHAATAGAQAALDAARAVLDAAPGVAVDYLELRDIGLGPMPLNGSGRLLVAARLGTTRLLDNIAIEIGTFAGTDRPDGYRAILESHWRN
Compound `Cc1cccc(N=C2NC(=O)CS2)c1C` has an inhibition of 0%. For `CC(=O)NCC(=O)OC(C)C(=O)Nc1ccc(C(C)=O)cc1` (stereo not given), the inhibition was 3%. Compound `Cc1ccc(C(C)C)c(OCCCN2CC(C)OC(C)C2)c1` (stereo not given) has an inhibition of 0%. For `Cc1cccc(-c2noc(CCC(=O)Nc3ccccc3)n2)c1`, the inhibition was 5%. For `CC(C)(C)NCC(O)COc1cccc2c1C[C@H](O)[C@H](O)C2` (stereo not given in full), the inhibition was 0%. `CCNc1nc(N2CCOCC2)nc(N(c2ccccc2)c2ccccc2)n1` showed an inhibition of 0%. `C=CCNC(=O)CSc1ccc(Cl)cc1` was tested, and the inhibition was 0%. `CC(C)NCC(O)COc1ccc(CCOCC2CC2)cc1` (stereo not given) was tested, and the inhibition was 0%. Compound `COc1ccc(NC(=O)CSc2c(C)nn(-c3nnc(C)c(=O)[nH]3)c2C)cc1` has an inhibition of 0%. For `O=C(CN1C(=O)c2cccc3cccc1c23)N1CCN(c2ccccc2)CC1`, the inhibition was 0%. Compound `Cc1c(C2Nc3ccccc3NC3=C2C(=O)CC(C)(C)C3)cnn1C` (stereo not given) has an inhibition of 2%. With `CCOC(=O)c1cc2c(=O)n3cccc(C)c3nc2n(CCOC)c1=NC(=O)c1ccncc1` the inhibition was 0%. `Cc1ccc(-c2cc(C(F)(F)F)n3nc(C(=O)N4CCCC4)cc3n2)cc1` showed an inhibition of 5%. In the case of `COc1ccccc1OCCCn1c(=O)oc2ccccc21`, the inhibition is reported as 0%. With `Cc1noc(C)c1S(=O)(=O)NCCN1CCN(c2ccccc2)CC1` the inhibition was 4%. Work on `Cc1c(C(=O)NC2CC2)oc2ccc(S(=O)(=O)N3CCCCCC3)cc12` yielded an inhibition of 0%. With `CC1(C)CC(=O)c2cnc(NC(=O)Cc3ccc(Cl)cc3)nc2C1` the inhibition was 0%. `CCOC(=O)N1CCC(Nc2ncnc3c2cnn3-c2ccc(C)cc2C)CC1` showed an inhibition of 3%. For `C=CCSc1nnc(NC(=O)c2ccc(S(=O)(=O)NCC3CCCO3)cc2)s1` (stereo not given), the inhibition was 1%. Work on `O=C(Nc1nc(-c2cccs2)cs1)c1cccc(S(=O)(=O)N2CCCCC2)c1` yielded an inhibition of 0%. With `O=c1oc2c3c4c(cc2s1)CCCN4CCC3` the inhibition was 0%. `COc1ccc(NC(=O)C23CCC(C)(C(=O)C2)C3(C)C)cc1` (stereo not given) gave an inhibition of 0%. `Cc1ccc(S(=O)(=O)N2CCN(C(=O)CSc3nnnn3C)C2)cc1` showed an inhibition of 1%. Work on `COc1ccc(-c2nc(C#N)c(NCCCN(C)C)o2)cc1OC` yielded an inhibition of 0%. `CCn1c(SCC(=O)Nc2ccc3c(c2)OCO3)nc2c(c1=O)SC(C)C2` (stereo not given) showed an inhibition of 0%. `O=C1c2ccccc2C(=O)N1Cc1nc2ccccc2c(=O)n1CCN1CCOCC1` showed an inhibition of 1%. `COc1ccc(-c2oc3ncn(CCN4CCOCC4)c(=N)c3c2-c2ccc(OC)cc2)cc1` showed an inhibition of 0%. Work on `CC(=O)c1c(C)[nH]c(C(=O)Nc2ccc3c(c2)OCCO3)c1C` yielded an inhibition of 3%. `O=S(=O)(Cc1ccccc1)N1CCN(Cc2ccccc2)CC1` showed an inhibition of 5%. `O=C(COc1ccccc1)NCC(c1cccs1)N1CCOCC1` (stereo not given) was tested, and the inhibition was 4%. `Cn1c(SCC(=O)Nc2cccc3ccccc23)nc(O)cc1=O` showed an inhibition of 0%. `CCOc1cc(C)c(C(C)C)cc1S(=O)(=O)N1CCN(C)CC1` gave an inhibition of 0%. Work on `O=C(/C=N/O)NCc1ccncc1` yielded an inhibition of 1%. Work on `O=C(c1ncc[nH]1)c1ccccc1C(=O)N1CCOCC1` yielded an inhibition of 1%. Work on `COc1ccc(C(CC(=O)O)NC(=O)c2ccccc2)cc1OC` (stereo not given) yielded an inhibition of 0%. In the case of `O=C(CSc1nc(N2CCCCC2)nc(N2CCCCC2)n1)Nc1nccs1`, the inhibition is reported as 0%. In the case of `COc1ccc(/C=N/n2c(SC)nnc2-c2ccccc2)cc1C`, the inhibition is reported as 0%. With `COc1cc(OC)cc(-n2nnnc2SCC(=O)N2CCCC2)c1` the inhibition was 0%. With `COCCn1c(SCc2csc(-c3ccccc3)n2)nc2ccccc21` the inhibition was 5%. `Cc1cccc(N2C(=O)CC(N3CCN(C(=O)c4ccccc4)CC3)C2=O)c1` (stereo not given) gave an inhibition of 5%.
